Measurements as given in PubChem BioAssay (Tox21).
Inconclusive results are not listed. Entries that show only a call come without a potency. The source made the active and inactive calls. The call rests on the fitted dose curve; in most records, active means well fitted cell-killing curve with a large enough effect in the repeat runs; inconclusive means weak or mixed curves; inactive means no such curve, though single readings can be large or run the other way.

Experiment: qHTS assay for identifying genotoxic compounds that show differential cytotoxicity against isogenic chicken DT40 cell lines with known DNA damage response pathways - Rad54/Ku70 mutant cell line (AID 743015); further: nearly all actives have a fitted effect of over 60% in size
Settings: DT40 Rad54/Ku70 mutant viability, CellTiter-Glo, 40 h; series mostly up to 66.8 µM
Potency means the concentration at half of the fitted maximal effect.

| SMILES | Potency |
| --- | --- |
| C=C1C(=C/C=C2\CCC[C@]3(C)[C@@H]([C@H](C)CCCC(C)(C)O)CC[C@@H]23)C[C@@H](O)C[C@@H]1O | 10.6 µM (active) |
| C=C1C(=C/C=C2\CCC[C@]3(C)[C@@H]([C@H](C)/C=C/[C@H](C)C(C)C)CC[C@@H]23)C[C@@H](O)C[C@@H]1O | 16.8 µM (active) |
| O=C(CCCN1CCC(n2c(=S)[nH]c3ccccc32)CC1)c1ccc(F)cc1 | 16.8 µM (active) |
| CC(C)[C@@H](N)C(=O)O | inactive |
| CCCCCCCCCCCCCCCC(=O)OC[C@@H](COP(=O)([O-])OCC[N+](C)(C)C)OC(=O)CCCCCCCCCCCCCCC | inactive |
| CCC(=O)O[C@H]1CC[C@H]2[C@@H]3CCc4cc(O)ccc4[C@H]3CC[C@]12C | 23.7 µM (active) |
| COc1cc(/C=C/C(=O)N2CCN(CC(=O)N3CCCC3)CC2)cc(OC)c1OC | inactive |
| Cc1nnc(C(C)C)n1C1C[C@H]2CC[C@@H](C1)N2CC[C@H](NC(=O)C1CCC(F)(F)CC1)c1ccccc1 (stereo partly specified) | inactive |
| CC1=C(/C=C/C(C)=C/C=C/C(C)=C/C=C/C=C(C)/C=C/C=C(C)/C=C/C2=C(C)C[C@@H](O)CC2(C)C)C(C)(C)C[C@H](O)C1 | 11.9 µM (active) |
| O=C(O)CCC/C=C\C[C@@H]1[C@@H](/C=C/[C@@H](O)COc2cccc(Cl)c2)[C@H](O)C[C@@H]1O | inactive |
| CCCCCCCCCCCCCCCC(=O)O[C@@H]1CC(C)=C(/C=C/C(C)=C/C=C/C(C)=C/C=C/C=C(C)/C=C/C=C(C)/C=C/C2=C(C)C[C@@H](OC(=O)CCCCCCCCCCCCCCC)CC2(C)C)C(C)(C)C1 | inactive |
